This assay can be described thus: cell-free HIV fusion peptide-binding blockers – biochemical, uHTS, fluorescence dequenching, primary screen (AID 1986). The note with it: 30 min, stronger effect = higher value.
[1] abbreviates: measured here: repeat confirmation average inhibition, at 18.6 µM.

In all, about 290,000 compounds went through this assay and about 890 (0.31%) were called active. Cut-off read from the data, not from the text of the source: active = inhibition mostly above about 52% (no sharp cut-off); inactive = mostly below about 76%. Many of the other results were omitted from the sample, so actives are more common in it than they were.

Take `CCN(CC)S(=O)(=O)c1ccc(C(=O)OCCN2C(=O)c3cccc4c(N5CCOCC5)ccc(c34)C2=O)cc1`: the inhibition (at 20 µM) is 150% (inactive). With `O=C1N=C(N2CCN(c3ccccc3)CC2)S/C1=C\c1ccco1`, under “at 20 µM”, the inhibition was 0.9% (inactive). `CCOC(=O)/C(=C/C=C1\Sc2ccccc2N1CC)C(C)=O`: the inhibition is 114% (active) (at 20 µM) and 145% under setting [1]. In the case of `Cc1ccc2nc(N/C(=N/S(=O)(=O)c3cccs3)c3ccccc3Cl)sc2c1`, under “at 20 µM”, the inhibition was 69.2% (active).

Take `Cc1ccc(S(=O)(=O)/N=C2/NC(=O)/C(=C/c3ccc(Br)o3)S2)cc1`: the inhibition (at 20 µM) was 53.6% (active). On the same count and under the same terms, for `O=S(=O)(O)c1cccc2c(N=Nc3ccc(O)c4ncccc34)cccc12` the value was 64.9% (active); for `N#Cc1c(C(F)(F)F)cc(-c2ccccc2)nc1SCCN1CCOCC1`, 2.6% (inactive); for `Cc1ccccc1OCc1nc(-c2ccc(-n3cccc3)cc2)no1`, 3.2% (inactive). As for `CC(C)NC(=O)/C(C#N)=C\c1ccc(N(C)C)o1`, the inhibition is 78.6% (active) (at 20 µM) and 59.9% under setting [1]. As to `CCOC(=O)C1CCN(C(=O)Nc2ccc3nc(-c4ccco4)c(-c4ccco4)nc3c2)CC1`, the inhibition (at 20 µM) is 68.6% (active). As to `CC1=Nc2ccccc2/C1=C/c1sc(=S)n(-c2cccc(C(=O)O)c2)c1O`, the inhibition (at 20 µM) is 112% (active) and the inhibition under setting [1] came to 134%.

For the molecule `COc1ccc(C2C(C(=O)N3CCN(c4ccccn4)CC3)CCC(=O)N2c2ccc(OC)cc2)cc1` (stereo not given), for the setting “at 20 µM”, the inhibition is -2.1% (inactive). Same read-out and setting: the same measure for `N#C/C(=C/c1ccc(N2CCCCC2)o1)C(=O)Nc1ccc2ccccc2c1`: 153% (inactive); for `Fc1ccc(N2CCN(C(c3cccs3)c3nnnn3CCc3ccccc3)CC2)cc1` (stereo not given): -1.4% (inactive).

In the case of `COc1ccc(S(=O)(=O)N(CCCN2CCOCC2)Cc2cccc(OC)c2OC)cc1`, the inhibition (at 20 µM) was -0.2% (inactive).

`CCCCCc1ccc(-c2cn(Cc3ccc(C(=O)c4ccccc4)cc3)nn2)cc1`: the inhibition (at 20 µM) is 1% (inactive). `COc1cc(NC(=O)C2CC(=O)NC3=C2C(=O)CCC3)c(OC)cc1Cl` (stereo not given): the inhibition (at 20 µM) is -1.9% (inactive). The same measure, in the same setting: the same measure for `COc1ccccc1OCC(=O)Nc1ccc(S(=O)(=O)Nc2onc(C)c2C)cc1`: -0.4% (inactive); for `O=C1c2cccc3c(N4CCCCC4)ccc(c23)C(=O)N1c1cccc(O)c1`: 148% (inactive); for `O=C(Nc1cc(S(=O)(=O)N2CCCCC2)ccc1O)c1ccccc1NS(=O)(=O)c1ccc(F)cc1`: 49.5% (inactive). Still for that read-out and setting: the same measure for `CCS(=O)(=O)C1=NSC2=NC(=O)/C(=C\c3ccc(OC(=O)c4ccco4)c(OC)c3)C(=N)N21`: 20.4% (inactive). `CCOC(=O)Cn1c2ccc(OC)cc2c2nc3ccccc3nc21`: the inhibition (at 20 µM) was 3% (inactive). Still for that read-out and setting: for `O=C1Nc2ccccc2Oc2cc([N+](=O)[O-])cc(Oc3ccccc3)c21` the value was 59.7% (active); for `COc1cc(N2CCCC2)c(OC)cc1/C=C(/C#N)c1ccc(F)cc1`, 15.6% (inactive); for `Cc1ccc(N2C(=O)c3ccc(C(=O)O)cc3C2=O)c(C)c1`, -0.3% (inactive). Regarding `Cc1sc2ncnc(SCc3ccc(C(=O)O)cc3)c2c1C`, for the setting “at 20 µM”, the inhibition is 9.5% (inactive). On to `CN(C)Cc1c(O)ccc2c1O/C(=C\C=C\c1ccccc1)C2=O`, for which the inhibition is 77.7% (active) (at 20 µM) and 124% under setting [1]. Turning to `O=C(O)c1c(Cl)c(Cl)c(Cl)c(Cl)c1C(=O)N1CCOCC1`, the inhibition (at 20 µM) is 4.1% (inactive).

As for `COCCNC(=S)N1CCN(c2cccc(C(F)(F)F)c2)CC1`, the inhibition (at 20 µM) was -0.5% (inactive).

On to `O=C1S/C(=C/c2ccccc2)C(=O)N1CC(O)Cn1c2ccccc2c2ccccc21` (stereo not given), for which, where the note is “at 20 µM”, the inhibition was -0.1% (inactive).

For the molecule `COc1ccc([C@@H]2[C@H]3CN(C(C)=O)CC=C3C(C#N)=C(N)C2(C#N)C#N)c2ccccc12`, the inhibition (at 20 µM) was -3.1% (inactive). As to `Cc1c(NC(=O)/C(=C/c2cccs2)c2cccs2)c(=O)n(-c2ccccc2)n1C`, under “at 20 µM”, the inhibition was 6.2% (inactive). Turning to `Cc1cc(S(=O)(=O)N2CCOCC2)ccc1OCC(=O)Nc1cccc(F)c1`, the inhibition (at 20 µM) is -1.3% (inactive). On the same count and under the same terms, for `Cn1c(N=Nc2ccc(N3CCOCC3)cc2)[n+](C)c2ccccc21` the value was -4.1% (inactive); for `N#C/C(=C\c1ccc(-c2nc3ccccc3s2)o1)C(N)=O`, 2.1% (inactive); for `CCN(CC)c1ccc(/C=C(\C#N)c2ccccn2)cc1`, 19.5% (inactive). Still for that read-out and setting: the same measure for `C(=N\NC1=Nc2cccc3cccc1c23)/c1ccccc1`: 20.5% (inactive); for `COc1ccc(/C=C2\C(=O)NCC(=O)N2C)cc1`: -3.1% (inactive). For the molecule `COc1ccnc(CN(C)C(=O)C2CCC(=O)N(Cc3cccc(C(F)(F)F)c3)C2)c1` (stereo not given), under “at 20 µM”, the inhibition was 4.4% (inactive). Same read-out and setting: for `CC(C)(C)C(=O)NC(=S)Nc1ccccc1C(N)=O` the value was -0.3% (inactive). For the molecule `CCN(CC)c1ccc2cc(C(N)=O)c(=N)oc2c1`, the inhibition (at 20 µM) was 136% (inactive). In the case of `CCOC(=O)/C(C#N)=C/c1ccc(-c2ccsc2C(=O)OC)o1`, under “at 20 µM”, the inhibition was 61.4% (active). As for `Cc1cccc(NC(=O)CN2C(=O)N/C(=C/c3ccc(-c4cccc(C(=O)O)c4C)o3)C2=O)c1`, the inhibition (at 20 µM) was 28.4% (inactive). Same read-out and setting: for `O=C1NN(c2ccccc2)C(=O)/C1=C/c1ccc(Sc2cccc3ccccc23)o1` the value was 71.8% (active). As to `CC(C)OC(=O)c1c2c(n3ccccc13)C(=O)c1ccccc1C2=O`, the inhibition (at 20 µM) was 103% (active). As to `O=C1NN(c2ccccc2)C(=O)/C1=C\c1ccc(-c2cc([N+](=O)[O-])ccc2O)o1`, the inhibition runs as follows: (at 20 µM) 53.6% (inactive); under setting [1], 15%. Turning to `CCn1c(=O)c2c(nc3n2CCCN3CCc2ccc(OC)c(OC)c2)n(C)c1=O`, the inhibition (at 20 µM) was -0.3% (inactive). On the same count and under the same terms, for `COc1ccc(C(=O)C23CC4CC(C2)CC(C(=O)c2ccc(OC)cc2)(C4)C3)cc1` the value was -1.1% (inactive); for `COc1cc2[nH]c(=O)n(CCCCCC(=O)NCCc3c[nH]c4ccccc34)c(=O)c2cc1OC`, 2.6% (inactive).

As for `COc1cc(C(=O)Nc2nc(-c3cc(C)ccc3C)c(C)s2)ccc1OCC(=O)Nc1ccc(F)cc1`, the inhibition (at 20 µM) is -1% (inactive). As for `CCCN1C(=O)/C(=C/c2c(NCCCOCC)nc3c(C)cccn3c2=O)SC1=S`, the inhibition (at 20 µM) is 8.4% (inactive).

Turning to `Cc1ccc2nc(/C(C#N)=C/c3ccc(-c4ccccc4C(=O)O)o3)[nH]c2c1`, the inhibition runs as follows: (at 20 µM) 94.3% (active); under setting [1], 63.8%. Consider `O=C1/C(=C/c2cccc(Br)c2)SC(=S)N1/N=C/c1cc([N+](=O)[O-])ccc1O`, for which, under “at 20 µM”, the inhibition is 16.7% (inactive). On to `CCc1ccc(-c2cc3c(=O)n(CC(=O)NCCN4CCCCC4C)nc(C)n3n2)cc1` (stereo not given), for which, where the note is “at 20 µM”, the inhibition was -0.3% (inactive).

Consider `COc1ccc(C2CC(=O)c3cnc(NC(=O)c4cccc(OC)c4)nc3C2)cc1` (stereo not given), for which the inhibition (at 20 µM) is 5.8% (inactive).

For `CCC(=O)Oc1ccc2c(C)cc(=O)oc2c1C(=O)c1ccccc1`, under “at 20 µM”, the inhibition was 1.8% (inactive). For `CC1=CC2=NC(=O)/C(=C\c3cc(C)n(-c4ccccc4F)c3C)C(=N)N2O1`, the inhibition (at 20 µM) was 3.2% (inactive). For `O=C1c2ccccc2C(=O)N1c1ccc(Cl)cc1`, the inhibition (at 20 µM) is -5.5% (inactive).

In the case of `C[C@@H]1Cc2c(O)c(O)cc(O)c2C(=O)O1`, under “at 20 µM”, the inhibition is 27.3% (inactive). With `O=C(Nc1cccc(O)c1)c1ccc([N+](=O)[O-])cc1Cl`, the inhibition (at 20 µM) is 0.3% (inactive). Still for that read-out and setting: for `Oc1[nH]c2ccc(Br)cc2c1N=Nc1ccc(F)cc1` the value was 164% (inactive). Still for that read-out and setting: for `O=c1/c(=C/c2ccccn2)sc2nc3ccccc3n12` the value was -0.5% (inactive).

Turning to `O=C(OCCN1C(=O)c2cccc3c(N4CCOCC4)ccc(c23)C1=O)c1ccc(Cl)cc1Cl`, for the setting “at 20 µM”, the inhibition is 151% (inactive). Still for that read-out and setting: the same measure for `Oc1c(C(Nc2ccccn2)c2cccnc2)cc(Cl)c2cccnc12` (stereo not given): -3.6% (inactive); for `Cc1cc(C)c(N=Cc2c(O)n(-c3nccs3)c(=O)c3ccccc23)c(C)c1`: 0.6% (inactive). On the same count and under the same terms, the same measure for `CCOc1ccc(Br)cc1S(=O)(=O)N1CCC(C(N)=O)CC1`: -0.7% (inactive); for `O=C(Nc1c2c(nn1-c1ccc([N+](=O)[O-])cc1)CS(=O)(=O)C2)C1CC1`: 0.9% (inactive); for `CC1CCCN(Cc2c(O)ccc3c2O/C(=C\c2ccco2)C3=O)C1` (stereo not given): 35.5% (inactive). For `CSc1nnc(-c2ccccc2N=Cc2c(C)[nH]n(-c3ccccc3)c2=O)c(=O)[nH]1`, the inhibition (at 20 µM) is 6% (inactive).

With `Cc1ccc(C(=O)CC(C(=O)O)n2cncn2)cc1` (stereo not given), the inhibition (at 20 µM) was 1.7% (inactive).

On to `CCOC(=O)c1cc2c(=O)n3cccc(C)c3nc2n(C)c1=N`, for which the inhibition (at 20 µM) was 59.9% (active).

With `O=C(NC(c1ccccc1)c1cc(Cl)c2cccnc2c1O)c1cccnc1` (stereo not given), the inhibition (at 20 µM) is 0.8% (inactive). On to `Cc1ccc(S(=O)(=O)/N=C2/NC(=O)/C(=C\c3cc(Br)cc(Br)c3O)S2)cc1`, for which the inhibition reads like this: (at 20 µM) 94.7% (active); under setting [1], 132%.

With `CCOc1cc(/C=C2\C(=O)ON=C2c2ccccc2)cc(Br)c1O`, the inhibition runs as follows: (at 20 µM) 69.6% (active); under setting [1], 108%. On to `COc1ccc(OC)c(-n2c(=S)[nH]c3cc(C(=O)N4CCC(C(N)=O)CC4)ccc3c2=O)c1`, for which the inhibition (at 20 µM) was -0.3% (inactive). On the same count and under the same terms, for `Cc1ccc(/C=N/NC(=O)c2ccccc2OCc2cccc(Br)c2)o1` the value was -2.8% (inactive).

`COc1c(Br)cc(Br)cc1/C=N/NC(=O)c1ccncc1`: under “at 20 µM”, the inhibition is -1% (inactive).

On to `Cc1cc(C)c(S(=O)(=O)/N=C2\C=C(NS(=O)(=O)c3ccccc3)C(=O)c3ccccc32)c(C)c1`, for which the inhibition (at 20 µM) was 68.3% (inactive) and the inhibition under setting [1] is 42.3%. For `O=C(N/N=C/c1ccc([N+](=O)[O-])o1)c1cn(-c2ccccc2)nc1-c1ccccc1` the same measures were 65.8% (inactive) and -1.2%. As to `COC(=O)C(=Cc1ccc(-c2ccsc2C(=O)OC)o1)C(=O)OC`, the inhibition (at 20 µM) was -1% (inactive). On the same count and under the same terms, the same measure for `Cc1ccc2nc(N/C(=N/S(=O)(=O)c3ccc(F)cc3)c3ccccc3)sc2c1`: 8.2% (inactive). As to `O=C1/C(=C\c2ccco2)SC(=S)N1c1ccccc1`, where the note is “at 20 µM”, the inhibition was 41.6% (inactive). Same read-out and setting: for `COc1ccccc1-c1nc(S(=O)(=O)c2ccc(Cl)cc2)c(N(C)C)o1` the value was 0.1% (inactive); for `CCOC(=O)c1ccc(N=C2SC(C(=O)NC)CC(=O)N2Cc2ccc(F)cc2)cc1` (stereo not given), 0.9% (inactive). As to `N#C/C(=C\c1ccc(N2CCOCC2)o1)C(=O)NCCc1ccccc1`, under “at 20 µM”, the inhibition was 110% (active).

In the case of `O=C(c1cscn1)N1CCCC(N2CCN(c3ccc(F)cc3)CC2)C1` (stereo not given), the inhibition (at 20 µM) was -1.2% (inactive). On the same count and under the same terms, for `CC(C)CNC(=S)N(CCN(C)C)Cc1cc2cc3c(cc2[nH]c1=O)OCO3` the value was -2.4% (inactive); for `N#C/C(=C\c1ccc(-c2ccc(S(=O)(=O)N3CCOCC3)cc2)o1)C(=O)NC1CC1`, 5.1% (inactive); for `Cc1ccc(S(=O)(=O)/N=C2/NC(=O)/C(=C/c3ccncc3)S2)cc1`, 0.8% (inactive). As for `N#C/C(=C\c1ccc(N2CCOCC2)o1)C(=O)Nc1ccc(O)cc1`, under “at 20 µM”, the inhibition is 148% (inactive).

For `CC(C)(C)n1nc2c(c1NC(=O)Cc1cccc3ccccc13)CS(=O)C2` (stereo not given), for the setting “at 20 µM”, the inhibition was -1.8% (inactive). On the same count and under the same terms, for `CCCN(CCC)S(=O)(=O)c1ccc(C(=O)OCCN2C(=O)c3cccc4c(N5CCOCC5)ccc(c34)C2=O)cc1` the value was 63.4% (active); for `CCCN1C=CC(=C/C=C(\C#N)C(=O)OCC)C=C1`, 0.7% (inactive); for `COc1ccc(-c2cc(-c3ccco3)[nH]c(=O)c2C#N)cc1`, 48.8% (inactive).

For the molecule `C[n+]1cc(C(=O)N2CCCCC2)ccc1/C=C/c1c[nH]c2ccccc12`, the inhibition (at 20 µM) was 148% (inactive).

By inhibition is commonly meant the relative decrease from the control value, in per cent.

For the origin of these results see PubChem BioAssay AID1986 (Sanford-Burnham Center for Chemical Genomics, 2009).
